Measured values as given in PubChem BioAssay.
Inconclusive results are not listed. Active and inactive are the calls of the source.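 How the source made its calls, unless noted: active means Her2 level under about 52% in both replicate screens, with viability over 70% of control (limit read from the data); inconclusive means Her2 under the limit in one screen only, or viability under 70%; inactive means Her2 level above the set limit.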

Legend:
[1] = reducers of endogenous Her2 protein level, primary screen, SKBR3 breast tumor cells, AlphaScreen, ATP viability (AID 461); settings: 18-24 h, measured here: SKBR3 viability, ATP luminescence, at 10 µM;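 on Her2 level: lower value means less Her2 protein in the cells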;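 on viability: percent of carrier control wells set as 100% viability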
[2] = target: Receptor tyrosine-protein kinase erbB-2 (Homo sapiens) (UniProt P04626); assay: as above; settings: 18-24 h, at 10 µM, stronger effect = lower value
[3] = SK-BR-3 cell growth inhibitors, pilot screen, 24 h, human (AID 572;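 active means viability at or below 10% of carrier control in both of two separate runs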;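 further: compound exposure lasted between 18 and 24 h rather than exactly 24 h; 100% = carrier-treated control wells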); settings: SK-BR-3 viability, CellTiter-Glo luminescence, at 10 µM, stronger effect = lower value
[4] = HUVEC growth inhibition – cell-based, human, primary screen (AID 575;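 active means viability at or below 30% in both replicate assays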;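 further: 100% = median of untreated cell wells with 0.1% DMSO on each plate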); settings: HUVEC proliferation, CellTiter-Glo luminescence, 72 h; at 10 µM; stronger effect = lower value
[5] = growth inhibitors of H69AR lung tumor, primary screen, human, duplicate replicates (AID 580;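 active means viability at or under a set limit in both replicates, limit being median viability minus 3 SD, cut at about 48% in these data, passing the limit was not always enough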;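 further: 100% = mean luminescence of untreated wells and 0% = no signal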); settings: H69AR lung tumor cells viability, ATP luminescence, 72 h; at 10 µM; stronger effect = lower value
[6] = 384-well plate pilot, post-Golgi transport modulator project, inhibition of yeast transport mutant growth (AID 636; in the data active means inhibition above about 31%); settings: absorbance 615 nm, about 18 h, stronger effect = higher value
[7] = growth suppression of yeast trafficking mutant, preliminary HTS, modulators of trafficking downstream of Golgi apparatus project, 1536-format plate, OD 615 nm (AID 637; in the data active means inhibition above about 30%); settings: yeast transport mutant growth, absorbance 615 nm, 18 h; stronger effect = higher value
[8] = OD615 S. cerevisiae growth inhibition, permissive medium, pilot counter-assay, permissive growth control for S. cerevisiae lifespan shortening project (AID 705;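 active means growth inhibition above 25% in both replicates, a cutoff set 3 SD above the mean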); settings: OD615, 24 h, at 10 µM, stronger effect = higher value
[9] = Restrictive medium S. cerevisiae growth inhibition, OD615, pilot screen of yeast lifespan reduction project, restrictive growth control (AID 706;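 active means growth inhibition above a set limit, 3 SD over mean compound inhibition, in both replicates, cut at about 43% in these data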;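 further: modified DeaD lifespan yeast strain shifted to restrictive glucose medium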); settings: OD615, 48 h, at 10 µM, stronger effect = higher value
[10] = viability gain of MRP-1-high H69AR cells under doxorubicin, pilot screen, MRP-1 activator project, CellTiter-Glo, duplicate (AID 807;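 active means viability increase at or above a cutoff of the median across tested compounds plus 3 SD, cut at about 8.5% in these data, passing the limit was not always enough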;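 further: compound pretreatment 18-22 h then 72 h combined with doxorubicin; 0% = doxorubicin alone and 100% = vehicle without doxorubicin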); settings: H69AR viability with doxorubicin, CellTiter-Glo luminescence; at 10 µM; stronger effect = higher value
[11] = growth suppression of beta-catenin knockout HCT116, pilot screen, human colon tumor cells (AID 823;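 active means cell viability at or below a set limit in both duplicate runs, the limit being the all-compound median minus 4 SD, cut at about 23% in these data, passing the limit was not always enough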;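 further: 0% = wells killed by 20 µM Hyamine and 100% = untreated DMSO cell wells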); settings: CellTiter-Glo, 60 h, at 10 µM, stronger effect = lower value
[12] = growth suppression of PTEN-deleted HCT116, pilot screen, cell-based, HCT116 clonal line, CellTiter-Glo (AID 824;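 active means viability at or below 27.92% in each of two runs, the all-compound median minus 4 SD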;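 further: 0% = 20 µM Hyamine control and 100% = vehicle cell control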); settings: 60 h, at 10 µM, stronger effect = lower value
[13] = inhibitors of the yeast RAM network, pilot screen, dse1pr::URA3 reporter, 5-FOA selection (AID 869;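 active means inhibition over a set limit, the all-compound mean plus 3 SD, in both replicate runs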;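 further: 0% = DMSO wells with no growth and 100% = 10 µM 1-NA-PP1 with full growth; RAM network block rescues cells from 5-FOA so hits raise OD615 growth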); settings: S. cerevisiae dse1pr::URA3 5-FOA growth, OD615, 2 d; at 10 µM; stronger effect = higher value; strain carries analog-sensitive mutant Cbk1 kinase
[14] = RAM signaling pathway blockade in yeast – S. cerevisiae, Pdr1DBD-CYC8 efflux-inhibited sensitized strain, primary screen (AID 1298;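 active means RAM network inhibition above 8.4% in each of two replicates, 3 SD over the compound average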;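 further: 0% = DMSO untreated cells without growth and 100% = 10 µM 1-NA-PP1 full growth; higher means more yeast growth rescued from 5-FOA killing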); settings: S. cerevisiae cbk1-as DSE1-URA3 strain, 5-FOA growth OD615, 2 d; at 50 µM; stronger effect = higher value
[15] = reversal of MRP1-mediated doxorubicin resistance, pilot screen, H69AR cells, doxorubicin co-treatment (AID 601;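 active means viability loss from added drug above about 55%, and viability with drug at most 40%, in both replicates, limit read from the data, passing the limit was not always enough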); settings: CellTiter-Glo, 72 h, at 10 µM; for differential viability (reversal): stronger effect = higher value
[16] = H69AR cells + 2 uM doxorubicin, measured here: viability with 2 uM doxorubicin, stronger effect = lower value
[17] = H69AR cells, compound alone cytotoxicity

Chain of Receptor tyrosine-protein kinase erbB-2 (Homo sapiens) (P04626 whole entry, looked up): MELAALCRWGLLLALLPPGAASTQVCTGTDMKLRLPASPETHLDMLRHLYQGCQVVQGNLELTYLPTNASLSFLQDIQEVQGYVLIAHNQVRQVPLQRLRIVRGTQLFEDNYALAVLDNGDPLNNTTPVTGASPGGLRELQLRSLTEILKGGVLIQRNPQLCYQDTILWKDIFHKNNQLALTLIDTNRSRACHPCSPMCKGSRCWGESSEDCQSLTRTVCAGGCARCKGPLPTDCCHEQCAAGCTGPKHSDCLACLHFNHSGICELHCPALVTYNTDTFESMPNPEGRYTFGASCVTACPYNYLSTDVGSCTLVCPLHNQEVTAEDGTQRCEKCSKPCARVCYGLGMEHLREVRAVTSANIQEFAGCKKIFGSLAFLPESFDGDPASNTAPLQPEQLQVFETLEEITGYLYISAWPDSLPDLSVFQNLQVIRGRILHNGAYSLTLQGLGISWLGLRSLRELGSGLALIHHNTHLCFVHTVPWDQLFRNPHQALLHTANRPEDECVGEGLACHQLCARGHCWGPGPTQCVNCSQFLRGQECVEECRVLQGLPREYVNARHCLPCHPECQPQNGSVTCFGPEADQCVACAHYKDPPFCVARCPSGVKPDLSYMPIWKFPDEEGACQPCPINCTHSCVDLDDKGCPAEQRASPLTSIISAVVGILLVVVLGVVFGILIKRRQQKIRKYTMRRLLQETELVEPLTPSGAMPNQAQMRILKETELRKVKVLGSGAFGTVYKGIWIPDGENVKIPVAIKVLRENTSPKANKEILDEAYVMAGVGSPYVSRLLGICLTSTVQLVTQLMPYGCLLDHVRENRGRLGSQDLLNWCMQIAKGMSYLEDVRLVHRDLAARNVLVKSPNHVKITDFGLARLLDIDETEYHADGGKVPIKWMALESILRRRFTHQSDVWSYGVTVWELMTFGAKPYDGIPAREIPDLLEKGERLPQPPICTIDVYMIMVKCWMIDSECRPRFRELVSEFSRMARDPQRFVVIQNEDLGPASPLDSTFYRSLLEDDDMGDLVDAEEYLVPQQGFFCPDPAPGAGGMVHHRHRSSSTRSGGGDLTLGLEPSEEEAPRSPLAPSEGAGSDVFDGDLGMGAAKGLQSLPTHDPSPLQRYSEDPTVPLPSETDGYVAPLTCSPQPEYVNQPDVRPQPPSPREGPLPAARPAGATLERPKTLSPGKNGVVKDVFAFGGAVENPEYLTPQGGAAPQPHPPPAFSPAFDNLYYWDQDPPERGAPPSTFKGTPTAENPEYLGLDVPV

## CCN1CCN(c2ncnc3c2cnn3-c2ccc(C)cc2C)CC1
[1]
  viability: 85.5%
[2]
  Her2 level: 96% (inactive)
[3]
  viability: 85.5% (inactive)
[4]
  viability: 99.8% (inactive)
[5]
  viability: 73.7% (inactive)
[6]
  inhibition: -6.4% (inactive)
[7]
  inhibition: 7.7% (inactive)
[8]
  growth inhibition: -5.99% (inactive)
[9]
  growth inhibition: -11% (inactive)
[10]
  viability increase: -6.88% (inactive)
[11]
  viability: 85.1% (inactive)
[12]
  viability: 81.6% (inactive)
[13]
  inhibition: 0.395% (inactive)
[14]
  RAM network inhibition: 0.63% (inactive)

## Cc1ccc(C(=O)CSc2n[nH]c(-c3ccco3)n2)cc1C
[1]
  viability: 106%
[2]
  Her2 level: 104% (inactive)
[3]
  viability: 106% (inactive)
[4]
  viability: 99.2% (inactive)
[5]
  viability: 101% (inactive)
[15]; H69AR cells + 2 uM doxorubicin
  differential viability (reversal): -3.95% (inactive)
[15]; [16]
  viability: 105%
[15]; [17]
  viability: 101%
[6]
  inhibition: -4.68% (inactive)
[7]
  inhibition: -4.67% (inactive)
[8]
  growth inhibition: -13.8% (inactive)
[9]
  growth inhibition: 3.79% (inactive)
[11]
  viability: 101% (inactive)
[12]
  viability: 107% (inactive)
[13]
  inhibition: 0.765% (inactive)
[14]
  RAM network inhibition: 0.94% (inactive)

## CCOC(=O)c1cc2c(=O)n3ccccc3nc2n(CC2CCCO2)c1=NC(C)=O (stereo not given)
[1]
  viability: 99%
[2]
  Her2 level: 95.5% (inactive)
[3]
  viability: 99% (inactive)
[4]
  viability: 102% (inactive)
[5]
  viability: 81.1% (inactive)
[6]
  inhibition: -6.71% (inactive)
[7]
  inhibition: -2.22% (inactive)
[8]
  growth inhibition: -22.2% (inactive)
[9]
  growth inhibition: -17.4% (inactive)
[10]
  viability increase: 0.08% (inactive)
[11]
  viability: 97.6% (inactive)
[12]
  viability: 93.8% (inactive)
[13]
  inhibition: 0.525% (inactive)
[14]
  RAM network inhibition: 3.93% (inactive)

## CC(C)CC1NC2(C(=O)N(C)c3ccccc32)C2C(=O)N(C(C)C)C(=O)C12 (stereo not given)
[1]
  viability: 86.5%
[2]
  Her2 level: 110% (inactive)
[3]
  viability: 86.5% (inactive)
[4]
  viability: 83.3% (inactive)
[5]
  viability: 99.1% (inactive)
[6]
  inhibition: -1.73% (inactive)
[7]
  inhibition: -0.33% (inactive)
[8]
  growth inhibition: 4.83% (inactive)
[9]
  growth inhibition: 6.6% (inactive)
[10]
  viability increase: -1.13% (inactive)
[11]
  viability: 103% (inactive)
[12]
  viability: 103% (inactive)
[13]
  inhibition: 1.11% (inactive)
[14]
  RAM network inhibition: 2.88% (inactive)

## C=CCn1c(COc2ccc(CC)cc2)nnc1SC/C(O)=C(\C#N)c1nc2ccccc2[nH]1
[1]
  viability: 86.5%
[2]
  Her2 level: 88% (inactive)
[3]
  viability: 86.5% (inactive)
[4]
  viability: 59.8% (inactive)
[5]
  viability: 106% (inactive)
[15]; H69AR cells + 2 uM doxorubicin
  differential viability (reversal): -1.07% (inactive)
[15]; [16]
  viability: 107%
[15]; [17]
  viability: 106%
[6]
  inhibition: -0.92% (inactive)
[7]
  inhibition: -6% (inactive)
[8]
  growth inhibition: 1.15% (inactive)
[9]
  growth inhibition: 0.59% (inactive)
[11]
  viability: 92.6% (inactive)
[12]
  viability: 91.3% (inactive)
[13]
  inhibition: 2.46% (inactive)
[14]
  RAM network inhibition: 6.17% (inactive)

## CCOc1ccccc1C1CC(c2ccc(Br)cc2)Nc2nc(N)nn21 (stereo not given)
[1]
  viability: 91.5%
[2]
  Her2 level: 102% (inactive)
[3]
  viability: 91.5% (inactive)
[4]
  viability: 63.3% (inactive)
[5]
  viability: 25.7% (active)
[15]; H69AR cells + 2 uM doxorubicin
  differential viability (reversal): -45.9% (inactive)
[15]; [16]
  viability: 71.6%
[15]; [17]
  viability: 25.7%
[6]
  inhibition: -2.13% (inactive)
[7]
  inhibition: 0.16% (inactive)
[8]
  growth inhibition: 9.24% (inactive)
[10]
  viability increase: -2.25% (inactive)
[11]
  viability: 69.3% (inactive)
[12]
  viability: 73.2% (inactive)
[13]
  inhibition: 2.62% (inactive)
[14]
  RAM network inhibition: 4.4% (inactive)

## COCCn1c(SCC(=O)N2CCc3ccccc32)nc2c(c1=O)SC(C)C2 (stereo not given)
[1]
  viability: 77%
[2]
  Her2 level: 104% (inactive)
[3]
  viability: 77% (inactive)
[4]
  viability: 67.8% (inactive)
[5]
  viability: 78.8% (inactive)
[6]
  inhibition: -3.87% (inactive)
[7]
  inhibition: -2% (inactive)
[8]
  growth inhibition: 6.33% (inactive)
[9]
  growth inhibition: 13.2% (inactive)
[10]
  viability increase: -2.72% (inactive)
[11]
  viability: 94.1% (inactive)
[12]
  viability: 94.3% (inactive)
[13]
  inhibition: 0.465% (inactive)
[14]
  RAM network inhibition: 6.03% (inactive)

## OC1(c2cccc(C(F)(F)F)c2)CCN(c2ccc(-c3ccccc3)nn2)CC1
[1]
  viability: 71.5%
[2]
  Her2 level: 78.5% (inactive)
[3]
  viability: 71.5% (inactive)
[4]
  viability: 86.4% (inactive)
[15]; H69AR cells + 2 uM doxorubicin
  differential viability (reversal): -2.92% (inactive)
[15]; [16]
  viability: 61.9%
[15]; [17]
  viability: 59%
[6]
  inhibition: 0.27% (inactive)
[7]
  inhibition: 0.98% (inactive)
[8]
  growth inhibition: -3.31% (inactive)
[9]
  growth inhibition: -9.3% (inactive)
[10]
  viability increase: -8.34% (inactive)
[11]
  viability: 10.7% (active)
[12]
  viability: 46.8% (inactive)
[13]
  inhibition: 1.11% (inactive)
[14]
  RAM network inhibition: 5.46% (inactive)

## COc1ccc(-n2ncc3c(N4CCN(c5cccc(C)c5C)CC4)ncnc32)cc1
[1]
  viability: 88%
[2]
  Her2 level: 79% (inactive)
[3]
  viability: 88% (inactive)
[4]
  viability: 11.3% (active)
[5]
  viability: 27.1% (active)
[15]; H69AR cells + 2 uM doxorubicin
  differential viability (reversal): 5.39% (inactive)
[15]; [16]
  viability: 21.7%
[15]; [17]
  viability: 27.1%
[6]
  inhibition: -2.4% (inactive)
[7]
  inhibition: -2.17% (inactive)
[8]
  growth inhibition: -5% (inactive)
[9]
  growth inhibition: -6.91% (inactive)
[10]
  viability increase: -7.5% (inactive)
[13]
  inhibition: 1.51% (inactive)
[14]
  RAM network inhibition: 7.15% (inactive)

## CCC(C)(NC(=O)CNC(C)=O)C(=O)NC1CCCCC1 (stereo not given)
[1]
  viability: 130%
[2]
  Her2 level: 108% (inactive)
[3]
  viability: 130% (inactive)
[4]
  viability: 105% (inactive)
[5]
  viability: 94% (inactive)
[15]; H69AR cells + 2 uM doxorubicin
  differential viability (reversal): -3.05% (inactive)
[15]; [16]
  viability: 97.1%
[15]; [17]
  viability: 94%
[6]
  inhibition: -5.48% (inactive)
[7]
  inhibition: -9.52% (inactive)
[8]
  growth inhibition: -15.5% (inactive)
[9]
  growth inhibition: -3.8% (inactive)
[10]
  viability increase: -1.92% (inactive)
[12]
  viability: 97.7% (inactive)
[13]
  inhibition: 2.88% (inactive)
[14]
  RAM network inhibition: -0.83% (inactive)

## O=c1[nH]c2ccc(Br)cc2c(-c2ccccc2)c1N1CCOCC1
[1]
  viability: 91%
[2]
  Her2 level: 111% (inactive)
[3]
  viability: 91% (inactive)
[4]
  viability: 60.1% (inactive)
[5]
  viability: 75.7% (inactive)
[6]
  inhibition: 0% (inactive)
[7]
  inhibition: 2% (inactive)
[8]
  growth inhibition: -12.5% (inactive)
[9]
  growth inhibition: -15.8% (inactive)
[10]
  viability increase: -3.63% (inactive)
[11]
  viability: 92.7% (inactive)
[12]
  viability: 75.2% (inactive)
[13]
  inhibition: 1.29% (inactive)
[14]
  RAM network inhibition: 0% (inactive)
